# For some assays here: Potency and affinity values are given separately.
# Key:
# Set-up in all cases: scale not given: direction of the effect not stated beside the values
# [1] = target: Protein translocase subunit SecA (Escherichia coli (strain K12)) (UniProt P10408); experiment: Assay to Identify E. coli SecA ATPase Inhibitors; format: functional; settings: 30 µM
# [2] = target: T1, Ubiquitin-activating enzyme e1, putative (Leishmania donovani (strain BPK282A1)) (UniProt E9BSI1); experiment: Leishmania donovani Ubiquitin Activating Enzyme (LdE1); format: functional; settings: 30 µM
# T1 sequence (whole entry): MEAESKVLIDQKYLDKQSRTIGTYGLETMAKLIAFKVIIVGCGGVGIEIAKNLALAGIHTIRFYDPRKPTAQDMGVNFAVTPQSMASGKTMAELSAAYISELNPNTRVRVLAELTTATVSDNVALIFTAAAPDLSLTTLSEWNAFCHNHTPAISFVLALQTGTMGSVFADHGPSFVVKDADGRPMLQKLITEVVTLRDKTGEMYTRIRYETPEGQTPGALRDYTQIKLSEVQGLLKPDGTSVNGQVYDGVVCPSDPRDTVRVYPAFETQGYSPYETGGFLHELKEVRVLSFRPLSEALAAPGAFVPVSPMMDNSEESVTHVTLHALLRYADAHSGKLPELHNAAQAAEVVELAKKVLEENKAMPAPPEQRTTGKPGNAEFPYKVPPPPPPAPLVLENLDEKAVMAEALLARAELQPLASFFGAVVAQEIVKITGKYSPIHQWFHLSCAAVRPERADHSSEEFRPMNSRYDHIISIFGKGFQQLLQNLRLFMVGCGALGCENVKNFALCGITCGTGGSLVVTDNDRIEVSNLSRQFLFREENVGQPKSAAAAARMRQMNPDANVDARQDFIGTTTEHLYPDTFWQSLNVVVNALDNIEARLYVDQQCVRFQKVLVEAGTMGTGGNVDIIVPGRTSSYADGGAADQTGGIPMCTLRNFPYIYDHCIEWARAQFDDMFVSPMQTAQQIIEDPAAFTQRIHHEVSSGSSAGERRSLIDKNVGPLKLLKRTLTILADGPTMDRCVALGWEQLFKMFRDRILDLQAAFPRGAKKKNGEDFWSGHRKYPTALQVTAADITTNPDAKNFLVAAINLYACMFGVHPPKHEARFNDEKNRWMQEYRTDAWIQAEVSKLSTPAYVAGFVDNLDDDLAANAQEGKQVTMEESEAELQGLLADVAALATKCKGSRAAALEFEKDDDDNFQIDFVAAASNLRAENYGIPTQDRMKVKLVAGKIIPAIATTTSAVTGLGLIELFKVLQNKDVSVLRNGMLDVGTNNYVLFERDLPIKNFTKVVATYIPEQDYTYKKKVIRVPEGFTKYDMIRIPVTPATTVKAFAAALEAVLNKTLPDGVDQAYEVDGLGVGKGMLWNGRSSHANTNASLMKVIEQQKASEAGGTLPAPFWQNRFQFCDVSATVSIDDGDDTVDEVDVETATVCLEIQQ
# [3] = target: AMP-activated protein kinase, AMPK (Homo sapiens) (UniProt P54646+O43741+P54619+Q9UGJ0+Q9Y478+Q13131+Q9UGI9); experiment: AMP-dependent Kinase enzyme assay. An in vitro enzyme assay that detects ADP turnover that is directly proportional to AMPK activity. This uses naive AMPK that is activated during the assay with MK-8722; format: functional; settings: 30 µM
# [4] = target: Sialic acid-binding Ig-like lectin 9 (Homo sapiens) (UniProt Q9Y336); experiment: Hs-Siglec9 ALPHAscreen SOP 20170721; settings: 10 µM
# [5] = tested on: Trypanosoma cruzi; experiment: Trypanosoma cruzi phosphomannomutase and mannose-1-phosphate guanylyltransferase assay; format: functional; settings: 10 µM
# [6] = target: T2, Arginase-2, mitochondrial (Homo sapiens) (UniProt P78540); experiment: in vitro enzyme assay to detect the production of urea directly proportional to the activity of Arginase II; format: functional; settings: 33.3 µM; note: in the data most compounds retested in dose-response had high values
# T2 sequence (whole entry): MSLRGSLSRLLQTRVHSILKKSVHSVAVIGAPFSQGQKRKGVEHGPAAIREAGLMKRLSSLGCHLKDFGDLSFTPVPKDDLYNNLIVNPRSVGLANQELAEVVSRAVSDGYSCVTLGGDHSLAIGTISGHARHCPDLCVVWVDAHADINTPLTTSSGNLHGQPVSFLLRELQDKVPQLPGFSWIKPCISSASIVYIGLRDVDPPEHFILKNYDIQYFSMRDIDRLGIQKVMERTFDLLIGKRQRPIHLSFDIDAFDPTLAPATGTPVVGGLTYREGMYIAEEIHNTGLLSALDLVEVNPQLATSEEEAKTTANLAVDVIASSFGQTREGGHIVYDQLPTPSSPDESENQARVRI
# [7] = target: T3, Proteasome subunit beta (Trypanosoma cruzi) (UniProt O96673); experiment: Trypanosoma cruzi proteasome chymotrypsin-like activity (TcProtChymo) assay.; note: in the data most compounds retested in dose-response had high values; format: functional; settings: 9.37 µM
# T3 sequence (whole entry): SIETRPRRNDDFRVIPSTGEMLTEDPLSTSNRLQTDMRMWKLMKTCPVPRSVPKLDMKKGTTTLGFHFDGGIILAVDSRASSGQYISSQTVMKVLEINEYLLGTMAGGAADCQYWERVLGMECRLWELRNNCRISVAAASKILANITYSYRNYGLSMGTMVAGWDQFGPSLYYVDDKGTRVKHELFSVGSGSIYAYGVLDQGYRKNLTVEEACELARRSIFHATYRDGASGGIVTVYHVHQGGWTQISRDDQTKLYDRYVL
# [8] = species on record: Homo sapiens; experiment: To identify inhibition of the IFN signalling (Jak-Stat) pathway via expression of an eGFP reporter gene under the control of an IFN-stimulated response element (ISRE) containing MxA promoter.; format: functional; settings: 30 µM
# [9] = target: T4, Tyrosyl-tRNA synthetase, putative (Trypanosoma cruzi (strain CL Brener)) (UniProt Q4DSP6); experiment: Trypanosoma cruzi tyrosyl tRNA synthetase (TcYRS) _High Tyrosine SOP; format: functional; settings: 30 µM; note: in the data most compounds retested in dose-response had high values
# T4 sequence (whole entry): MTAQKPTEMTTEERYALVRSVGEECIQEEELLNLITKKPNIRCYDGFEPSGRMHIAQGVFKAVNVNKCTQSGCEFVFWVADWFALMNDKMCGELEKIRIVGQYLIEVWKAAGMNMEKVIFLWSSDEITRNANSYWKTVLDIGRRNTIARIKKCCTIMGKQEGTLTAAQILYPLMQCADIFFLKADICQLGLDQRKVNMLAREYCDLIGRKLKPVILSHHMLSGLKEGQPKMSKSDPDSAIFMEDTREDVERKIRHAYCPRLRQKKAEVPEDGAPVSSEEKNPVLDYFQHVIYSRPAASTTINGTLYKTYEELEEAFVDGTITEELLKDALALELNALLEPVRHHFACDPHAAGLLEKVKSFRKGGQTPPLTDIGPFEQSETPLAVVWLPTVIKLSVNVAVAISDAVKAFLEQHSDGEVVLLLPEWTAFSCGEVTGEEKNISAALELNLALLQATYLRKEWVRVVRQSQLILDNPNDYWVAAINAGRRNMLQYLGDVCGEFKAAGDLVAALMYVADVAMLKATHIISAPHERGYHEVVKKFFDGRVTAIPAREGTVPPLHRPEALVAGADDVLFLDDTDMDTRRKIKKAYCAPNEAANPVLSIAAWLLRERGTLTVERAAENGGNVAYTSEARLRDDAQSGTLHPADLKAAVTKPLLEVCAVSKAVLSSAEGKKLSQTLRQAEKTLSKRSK
# [10] = target: T4, Tyrosyl-tRNA synthetase, putative (Trypanosoma cruzi (strain CL Brener)); experiment: Trypanosoma cruzi tyrosyl tRNA synthetase (TcYRS) SOP; format: functional; settings: 30 µM
# [11] = target: Chromo domain-containing protein 1 (Saccharomyces cerevisiae (strain ATCC 204508 / S288c) (Baker's yeast)) (UniProt P32657); experiment: ScCHD-1 Enzyme Inhibition Assay; format: functional; settings: 30 µM; note: in the data most compounds retested in dose-response had high values
# Chain of Chromo domain-containing protein 1 (Saccharomyces cerevisiae (strain ATCC 204508 / S288c) (Baker's yeast)) (P32657 whole entry, the tested form may be a part): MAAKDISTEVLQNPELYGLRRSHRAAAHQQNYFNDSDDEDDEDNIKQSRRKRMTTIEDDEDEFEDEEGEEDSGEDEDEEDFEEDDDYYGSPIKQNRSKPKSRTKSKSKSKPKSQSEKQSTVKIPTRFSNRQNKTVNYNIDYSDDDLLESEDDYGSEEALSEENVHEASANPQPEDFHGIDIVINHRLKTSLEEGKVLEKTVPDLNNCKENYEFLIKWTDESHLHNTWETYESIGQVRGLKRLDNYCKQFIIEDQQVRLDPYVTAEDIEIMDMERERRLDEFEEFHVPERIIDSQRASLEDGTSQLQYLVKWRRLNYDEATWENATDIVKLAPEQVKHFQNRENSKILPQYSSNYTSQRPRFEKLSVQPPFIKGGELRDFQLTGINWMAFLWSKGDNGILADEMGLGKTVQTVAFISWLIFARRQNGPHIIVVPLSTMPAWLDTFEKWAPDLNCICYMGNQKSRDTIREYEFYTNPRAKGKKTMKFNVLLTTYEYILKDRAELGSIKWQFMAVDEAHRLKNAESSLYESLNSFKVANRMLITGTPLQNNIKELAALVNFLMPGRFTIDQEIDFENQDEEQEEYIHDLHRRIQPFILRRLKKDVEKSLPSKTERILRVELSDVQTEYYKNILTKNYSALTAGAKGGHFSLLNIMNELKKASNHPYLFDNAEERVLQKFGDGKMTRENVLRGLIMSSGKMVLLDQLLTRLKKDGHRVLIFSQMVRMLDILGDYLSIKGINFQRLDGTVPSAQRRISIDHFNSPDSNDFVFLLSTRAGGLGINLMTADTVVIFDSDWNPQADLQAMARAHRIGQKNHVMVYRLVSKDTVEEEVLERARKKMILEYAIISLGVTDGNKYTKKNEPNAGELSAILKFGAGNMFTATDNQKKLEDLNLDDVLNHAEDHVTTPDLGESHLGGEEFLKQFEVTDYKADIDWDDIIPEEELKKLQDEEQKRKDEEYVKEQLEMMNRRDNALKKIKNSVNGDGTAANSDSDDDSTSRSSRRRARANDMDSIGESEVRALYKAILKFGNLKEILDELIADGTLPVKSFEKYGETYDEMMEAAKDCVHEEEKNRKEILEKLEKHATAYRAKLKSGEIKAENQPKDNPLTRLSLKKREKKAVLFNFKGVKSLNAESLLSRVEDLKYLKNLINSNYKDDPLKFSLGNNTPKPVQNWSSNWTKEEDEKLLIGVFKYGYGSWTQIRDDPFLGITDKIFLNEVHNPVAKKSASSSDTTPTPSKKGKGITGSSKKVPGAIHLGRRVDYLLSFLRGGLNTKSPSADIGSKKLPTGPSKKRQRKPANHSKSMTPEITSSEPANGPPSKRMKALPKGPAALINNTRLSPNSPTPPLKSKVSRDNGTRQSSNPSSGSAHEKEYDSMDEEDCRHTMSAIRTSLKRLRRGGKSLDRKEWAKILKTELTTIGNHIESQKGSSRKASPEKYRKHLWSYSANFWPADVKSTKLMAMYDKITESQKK
# Chain of Protein translocase subunit SecA (Escherichia coli (strain K12)) (P10408 whole entry): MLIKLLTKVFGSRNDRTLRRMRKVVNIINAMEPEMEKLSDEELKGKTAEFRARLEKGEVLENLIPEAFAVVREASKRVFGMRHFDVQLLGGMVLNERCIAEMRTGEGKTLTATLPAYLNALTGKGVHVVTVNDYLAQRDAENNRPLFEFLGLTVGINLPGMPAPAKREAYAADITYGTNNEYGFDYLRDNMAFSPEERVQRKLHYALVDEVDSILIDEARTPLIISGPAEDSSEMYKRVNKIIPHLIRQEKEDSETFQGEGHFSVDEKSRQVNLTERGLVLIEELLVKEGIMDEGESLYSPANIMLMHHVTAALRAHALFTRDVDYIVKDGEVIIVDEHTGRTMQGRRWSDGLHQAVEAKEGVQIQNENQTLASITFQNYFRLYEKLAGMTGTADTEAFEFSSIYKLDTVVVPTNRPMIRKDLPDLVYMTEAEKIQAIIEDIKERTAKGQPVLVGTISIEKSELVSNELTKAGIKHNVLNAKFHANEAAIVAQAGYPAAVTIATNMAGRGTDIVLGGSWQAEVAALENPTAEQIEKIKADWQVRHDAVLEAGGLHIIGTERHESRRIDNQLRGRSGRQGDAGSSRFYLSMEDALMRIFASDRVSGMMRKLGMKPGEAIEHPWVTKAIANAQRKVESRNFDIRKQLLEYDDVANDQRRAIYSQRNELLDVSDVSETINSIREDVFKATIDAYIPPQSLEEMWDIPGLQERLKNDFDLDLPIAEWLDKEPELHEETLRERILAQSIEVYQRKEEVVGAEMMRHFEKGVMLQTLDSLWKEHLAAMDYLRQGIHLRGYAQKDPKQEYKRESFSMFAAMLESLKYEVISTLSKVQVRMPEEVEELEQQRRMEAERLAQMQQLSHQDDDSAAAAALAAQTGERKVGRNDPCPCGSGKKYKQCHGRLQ
# Chain of Sialic acid-binding Ig-like lectin 9 (Homo sapiens) (Q9Y336 whole entry): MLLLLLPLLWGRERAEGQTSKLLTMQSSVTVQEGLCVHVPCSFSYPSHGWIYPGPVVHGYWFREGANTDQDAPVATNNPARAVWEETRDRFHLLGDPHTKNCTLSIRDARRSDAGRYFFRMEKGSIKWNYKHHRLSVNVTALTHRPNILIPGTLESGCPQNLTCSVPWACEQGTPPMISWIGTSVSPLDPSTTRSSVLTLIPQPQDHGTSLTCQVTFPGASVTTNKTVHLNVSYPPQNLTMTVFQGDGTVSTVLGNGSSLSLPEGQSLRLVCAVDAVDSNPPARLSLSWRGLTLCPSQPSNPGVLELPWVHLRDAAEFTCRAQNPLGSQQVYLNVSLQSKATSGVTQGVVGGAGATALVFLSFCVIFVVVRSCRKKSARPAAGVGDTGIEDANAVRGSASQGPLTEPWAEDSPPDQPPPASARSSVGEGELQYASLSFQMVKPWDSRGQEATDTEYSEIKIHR
SMILES,Percent Effect [1],Percent Effect [2],Percent Effect [3],Percent Effect [4],Percent Effect [5],Percent Effect [6],Percent Effect [7],Percent Effect [8],Percent Effect [9],Percent Effect [10],Percent Effect [11]
O=C(N[C@@H]1CN(c2ncccn2)C[C@@H]2CCCO[C@@H]21)c1cnccn1,-0.31%,8%,1.89%,11.3%,-1.74%,-48.6%,7.18%,10.6%,-7.29%,20%,-6.1%
c1nc2c(c(C3CC3)n1)CCN(Cc1ccc3c(c1)OCO3)CC2,-2.79%,-5.48%,3.53%,13.7%,4.37%,-0.399%,7.45%,8.17%,6.25%,1.24%,-2.36%
Cn1cc2c(n1)C(CNC(=O)Cc1ccsc1)OCC2 (configuration not stated),-4.65%,7.79%,-2.5%,-0.415%,4.83%,-7.1%,2.26%,7.06%,2.12%,3.85%,-6.29%
O=C(c1cn(-c2cc(N3CCOCC3)ncn2)cn1)N1CCSCC1,-3.27%,8.22%,-3.63%,4.82%,1.18%,4.09%,25%,8.07%,9.68%,15%,-5.28%
Cn1cc(-c2nc(CN3CCN(CCO)CC3)cs2)cn1,0.128%,15.8%,4.54%,-2.39%,-0.376%,-1.53%,21.9%,17%,9.31%,19.5%,-10.9%
N#Cc1ccc(CN2CCC(c3ccnn3CCO)CC2)cc1,-4.87%,10.5%,-3.54%,2.96%,0.654%,-1.8%,-4.48%,3.68%,7.39%,23.5%,-1.9%
CN(C)C(=O)N1C[C@@H]2CCCO[C@@H]2[C@H](N(C)Cc2ccco2)C1,-3.04%,13.7%,2.03%,7.85%,6.55%,-5.99%,8.99%,-3.94%,4.17%,13.6%,-11.2%
Cc1nn(C)c(C)c1-c1cncc(C2CCN(S(C)(=O)=O)CC2)n1,0.332%,-2.67%,22.7%,4.44%,-1.77%,2.1%,-3.96%,25.6%,3.19%,3.85%,0.849%
c1ccc2oc(NC3CCCN(Cc4noc(C5CC5)n4)C3)nc2c1 (configuration not stated),-1.73%,-5.41%,-1.19%,-0.829%,4.63%,3.81%,7.93%,-1.13%,2.65%,4.88%,5.42%
CC(C)(C)c1ccn(C2(C(=O)O)CCN(c3nccc(N)n3)CC2)n1,-4.48%,-6.94%,0.972%,0.435%,-2.23%,-0.442%,10.7%,0.112%,3.16%,-5.13%,6.06%
Cc1cccc(CN2CCC3(CCCN(C(=O)NC4CC4)C3)C2=O)n1 (configuration not stated),-0.773%,10.4%,-9.14%,-16.1%,-7.99%,5.81%,6.79%,11.4%,1.06%,1.28%,-9.83%
CC(C)COC(C)C(=O)N1CCN(S(C)(=O)=O)CC1 (configuration not stated),-3.12%,8.22%,-1.38%,2.29%,3.53%,1.36%,8.34%,-1.94%,4.3%,20%,-4.42%
Cc1c(C2CCCN(C(=O)C3CC3)C2)n2c(nc1=O)CCC2 (configuration not stated),-7.83%,23%,2.41%,-4.63%,-0.593%,0.232%,15.4%,3.94%,4.3%,11.7%,-11%
CCn1nc(C)c2nnn(CC(=O)Nc3cccc(Cl)c3)c(=O)c21,-4.67%,-6.67%,1.25%,3.3%,4.13%,-5.11%,12.9%,-22.7%,6.35%,7.69%,-7%
Cc1cccc(-c2noc(CN3CCC(N4CCNC4=O)CC3)n2)c1,-6.31%,13%,4.11%,4.47%,0.374%,-1.78%,-2.2%,21.5%,7.77%,12.2%,-3.52%
CCOC(=O)CCCNC(=O)CN1CCN(c2ncccn2)CC1,-2.22%,7.79%,-1.07%,5.04%,-3.64%,-112%,17.5%,2.75%,5.38%,8.64%,-0.631%
COc1ccc(CNC(=O)N(Cc2ccc(F)cc2F)C2CC2)cn1,-6.72%,15.2%,-2.76%,9.29%,5.95%,-0.76%,0.737%,8.63%,3.45%,21.5%,-7.42%
Cc1cnc2n(c1=O)CC(C(=O)Nc1cccc3cccnc13)CS2 (configuration not stated),-3.5%,-2.74%,-76.9%,-1.76%,5.88%,0.455%,8.87%,5.24%,1.07%,0%,-2.86%
CN1CC(=O)N(c2ccccc2)CC12CCN(Cc1cccnc1)C2 (configuration not stated),-2.77%,0%,0.129%,2.38%,-0.397%,2%,5.74%,3.56%,4.17%,1.24%,5.73%
CCCn1[nH]cc/c1=N\C(=O)CN1CCc2c(nc(C(C)C)n2C)C1,-0.801%,20.8%,-5.35%,-15.6%,-2.06%,-4.84%,11.6%,18.7%,8.57%,23.5%,-19.2%
CC(CNC(=O)Nc1cn[nH]c1)N1CCc2ccccc2C1 (configuration not stated),-4.87%,15.6%,-4.05%,-3.09%,-1.67%,0.632%,14.2%,12.5%,9.52%,21.2%,-18%
CC(NC(=O)Nc1cc(F)ccc1N1CCCCC1)c1nncn1C (configuration not stated),-4.95%,5.41%,-5.33%,-3.53%,-3.49%,2.81%,-3.78%,1.69%,1.48%,1.24%,-2.66%

# From ChEMBL document CHEMBL3988442, “University of Dundee, Small-Polar-MMV Screening Library” (2021)
